Screening results: PubChem BioAssay, National Center for Advancing Translational Sciences (NCATS)
LmPK inh = blocks Leishmania mexicana pyruvate kinase activity. purified LmPK, Kinase-Glo ATP luminescence, 1 h. Potency, µM (highest dose often 57.5 µM), hits mostly inhibitors. 290,000 tested, 0.37% active. AID 1721. Q27686
Target sequence (Q27686 whole entry, looked up): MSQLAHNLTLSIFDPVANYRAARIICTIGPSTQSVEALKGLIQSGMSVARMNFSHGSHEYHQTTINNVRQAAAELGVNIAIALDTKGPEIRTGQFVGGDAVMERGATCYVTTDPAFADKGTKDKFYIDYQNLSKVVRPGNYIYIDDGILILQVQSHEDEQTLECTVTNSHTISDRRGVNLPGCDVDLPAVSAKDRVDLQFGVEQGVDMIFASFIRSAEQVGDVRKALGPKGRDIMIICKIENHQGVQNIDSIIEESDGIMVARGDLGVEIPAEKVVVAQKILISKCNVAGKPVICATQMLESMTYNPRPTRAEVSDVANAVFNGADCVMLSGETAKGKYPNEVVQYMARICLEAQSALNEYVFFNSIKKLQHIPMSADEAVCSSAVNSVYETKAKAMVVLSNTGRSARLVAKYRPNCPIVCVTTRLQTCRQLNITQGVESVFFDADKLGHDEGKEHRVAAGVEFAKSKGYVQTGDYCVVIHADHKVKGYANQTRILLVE
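Pyruvate kinase activity monitored as ATP production (luciferase luminescence). Conditions: 0.1 nM enzyme, 0.5 mM PEP, 0.1 mM ADP, 1 h, RT; normalized against uninhibited and no-enzyme wells.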
Tb PYK inh = inhibitors of Trypanosoma brucei pyruvate kinase; TbPYK enzyme, Kinase-Glo Plus ATP luminescence, 45 min; 410,000 tested, 0.12% active; Potency, µM (top dose mostly 76.8 µM), hits mostly inhibitors; Q57TT1; AID 624173; note: nearly all actives have a fitted effect of over 50% in size
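Screened from lowest to highest concentration, compounds were pinned into TbPYK/substrate mixtures, and ADP (130 uM final) was added. Plates sat at room temperature for 45 min prior to Kinase-Glo Plus detection by luminescence.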
NS1 function inh = influenza NS1 inhibition; Potency, µM (doses to about 46.1 µM); 270,000 tested, 0.4% active; calls by dose curve; note: actives are rising curves; nearly all actives have a fitted effect of over 50% in size
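OD600 was taken as the measure of yeast growth restored by compound in an NS1-expressing S. cerevisiae strain. Cells had been washed out of glucose medium and diluted 1:100 into galactose -URA medium, pH 6.0.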
RE007 growth inh = less growth of the S. pombe RE007 Vpr strain | S. pombe RE007 Vpr strain, BacTiter-Glo ATP luminescence, 24 h | 360,000 tested, 0.21% active | AID 651644 | Potency, µM (titrated, usually from 92.2 µM), most hits filed as inhibitors; active = well fitted falling curve with a large enough effect; inconclusive = small, poorly fitted or top-dose-only effect; inactive = no such curve, though single readings can be large or run the other way; note: nearly all actives have a fitted effect of over 50% in size
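Fission yeast RE007 carrying one integrated HIV-1 vpr copy, seeded at OD 0.01 in PMG+AL medium with 23 nL pinned compound. Grown 24 h at 30 degrees; viability read by BacTiter-Glo luminescence after 5 min.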
Hits are given with their value; 0 = inactive; ? = inconclusive; - = not tested or not shown; [ ] = another dose, or the depositor's remark. An excerpt weighted towards active compounds, which were near 0.77% of everything screened. Unless noted, calls come from the whole dose curve; as a rule, active = well fitted curve in the direction sought with a large enough effect; inconclusive = small, poorly fitted or top-dose-only effect, or another doubt; inactive = no such curve, though single readings can be large; an effect the other way counts as inactive or inconclusive.

SMILES	LmPK inh	Tb PYK inh	NS1 function inh	RE007 growth inh
COc1ccc(OC)c(-n2c(-c3ccc(O)cc3O)n[nH]c2=S)c1	8.9µM	?	0	0
N#CCCn1c(=O)c(-c2cc(F)cc(F)c2)nc2cnc(Oc3cccc(Cl)c3)nc21	-	0	-	-
NC(=O)C1CCN(C2CC(=O)N(c3cccc(F)c3)C2=O)CC1 (stereo unspecified)	0	0	0	14.1µM
CC[n+]1ccc(/C=C2\Sc3ccccc3N2CCCS(=O)(=O)[O-])c2ccccc21	0	0	0	0
c1ccc(-c2nnc(-c3ccccn3)s2)nc1	12.6µM	?	0	0
CCOC(=O)C1CCCN(C2CC(=O)N(c3ccc(C)c(C)c3)C2=O)C1 (stereo unspecified)	0	0	0	28µM
O=C1C2C3C=CC(C3=C3CCCCC3)C2C(=O)N1c1ccccc1 (stereo unspecified)	0	0	0	35µM
CC(C)c1ccc2oc(-c3ccc(N)cc3)nc2c1	0	0	0	40µM
O=C(O)CSc1cc(NS(=O)(=O)c2cccc([N+](=O)[O-])c2)c2ccccc2c1O	14µM	?	0	0
S=c1[nH]nc(-c2ccccc2)n1/N=C/c1cccs1	?	11.2µM	0	0
Cc1ccc(/C=C2\C(=O)NC(=S)N(c3ccc(F)cc3)C2=O)s1	0	?	-	0
CC(C)NC(=O)N1CC[C@@]2(CCCN(C(=O)c3csnn3)C2)C1	-	0	-	-
COc1cc(O)oc1C=Nc1ccc(Cl)cc1	0	0	0	0
S=c1[nH]nc(-c2cccc3ccccc23)n1-c1cccnc1	13µM	?	0	0
O=C1CC(N(O)C2CC(=O)N(Cc3ccccc3)C2=O)C(=O)N1Cc1ccccc1 (stereo unspecified)	0	0	0	45µM
Cc1cc(C(=O)COC(=O)c2cccnc2Cl)c(C)n1CC1CCCO1 (stereo unspecified)	25.1µM	0	0	0
O=[N+]([O-])C(Br)(CO)CO	-	10µM	-	-
Cc1nc2oc3ccc(Cl)cc3c(=O)c2cc1C(=O)O	0	0	0	0
COC(=O)c1c(-c2cccs2)csc1NC(=O)c1ccc(C(C)(C)C)cc1	-	0	-	-
COc1ccccc1C(c1c(N)n(C)c(=O)n(C)c1=O)C(C)[N+](=O)[O-] (stereo unspecified)	0	0	0	?
O=C(Nc1cccc(Cl)c1)Nc1ncc(CCNc2ncnc3ccsc23)s1	-	0	-	-
Oc1ccccc1C1=NN(c2ccccc2)C(c2ccc(F)cc2)C1 (stereo unspecified)	0	0	0	0
COC(=O)c1ccccc1NC(=O)CSc1nc2sc3c(c2c(=O)[nH]1)CCCC3	-	0	-	-
COC(=O)c1ccc(-n2c(C)cc(C(=O)CCl)c2C)cc1	0	0	-	25.1µM
O=C1C=CC(=Nc2ccc3c(c2)Cc2cc(F)ccc2-3)O1	-	?	-	3.2µM
SMILES	LmPK inh	Tb PYK inh	NS1 function inh	RE007 growth inh
CC#CCN1c2ccccc2[C@]23C[C@@H](C(=O)OC)N(S(=O)(=O)CCCC)C2=NC(C(=O)OC)=C(C(=O)OC)[C@H]13	0[11.5 µM]	-	-	-
COCCOCCn1c(/C=C/c2ccccc2)nc2ccccc21	14µM	0	0	?
CC1=NN(c2ccccc2)C(=O)/C1=C/N(C)C	0	0	0	?
CCc1ccccc1S(=O)(=O)Cc1ccc(C(=O)NCCc2ccc(Cl)cc2)o1	-	0	-	-
S=c1[nH]ncn1/N=C/c1cccc(Oc2ccccc2)c1	10µM	?	0	0
CCC(=O)OC1[C@@H](N2CCCCC2)C[C@H]2[C@@H]3CC[C@H]4C[C@H](OC(C)=O)[C@@H](N5CCCCC5)C[C@]4(C)[C@H]3CC[C@]12C (stereo partly specified)	-	0	-	-
O=C(c1ccccc1)n1ccn(-c2ccccc2)c1=S	0	0	0	0
O=C(N=C1SCC(=O)N1c1ccccc1)c1ccco1	0	0	0	0
O=C1C2C3C=CC(CO)(O3)C2C(=O)N1c1ccccc1-c1ccccc1 (stereo unspecified)	17.8µM	?	0	12.6µM
Cc1cccc(-n2c(CNC(=O)c3ccc(S(=O)(=O)N4CCCCC4)cc3)n[nH]c2=S)c1	0	7.94µM	0	0
CN(C)C1(CNC(=O)COc2ccc([N+](=O)[O-])cc2)CCCCC1	-	0	-	-
Cc1ccc(NCc2n[nH]c(=S)n2-c2cccc(Cl)c2)cc1	?	3.5µM	-	0
COc1ccc(N2C(=O)CC(Sc3n[nH]c(-c4cccc(C)c4)n3)C2=O)cc1 (stereo unspecified)	0	0	0	20µM
CCCOc1ccc(NC(=O)CC2C(=O)N(c3ccccc3)C(=O)N2CCC(C)C)cc1 (stereo unspecified)	-	0	-	-
Cc1cc(NC(=O)c2ccccc2)sc1C	13µM	0	0	?
Cc1ccc(NCCC(=O)c2cccc([N+](=O)[O-])c2)c(C)c1	0	0	0	5.62µM
Cc1ccc(NC(=O)c2cc(N3C(=O)C=CC3=O)ccc2N2CCOCC2)cc1	0	22.4µM	0	8.91µM
CCOc1ccccc1NC(=O)C(=O)NCCc1sc(-c2cccc(F)c2)nc1C	-	0	-	-
CCCn1c(/C=C/c2ccccc2)nc2ccccc21	?	0	0	0
Cc1cc(C)cc(NS(=O)(=O)c2ccc3c(c2)CCCN3C(=O)C2CCC2)c1	-	0	-	-
O=C(c1cc(-c2ccco2)nn1-c1cccc(Cl)c1)N1CCCCC1	0	10µM	0	0
CCn1c(-c2ccccc2)c[nH]c1=S	14µM	?	0	0
Cc1ccc(-n2c(CNc3ccc(C)c(Cl)c3)n[nH]c2=S)cc1	?	4.5µM	0	0
COc1ccc(-c2cc(-c3ccccc3)n[nH]2)c(O)c1	0	0	0	?
COc1ccc2[nH]c3c(=O)n(CCCCC(=O)N4CCCC4)c(=S)[nH]c3c2c1	2µM	?	?	0
SMILES	LmPK inh	Tb PYK inh	NS1 function inh	RE007 growth inh
COc1ccc(-c2n[nH]c(=S)n2-c2ccccc2C)cc1	28µM	?	0	0
O=C(O)CCN1C(=S)CSC1=S	-	-	0	-
CCCCn1c(-c2c(Cl)c(C)nn2C)n[nH]c1=S	0	10µM	-	0
COc1ccc(OC)c(NC(=O)c2cn3c4c(ccc(Cl)c4c2=O)OC(C)C3)c1 (stereo unspecified)	-	0	-	-
COC(=O)C1(C)NC(c2ccc(Cl)cc2)C2C(=O)N(c3ccccc3)C(=O)C21 (stereo unspecified)	0	0	0	0
COc1ccc(C2C3C(=O)N(Cc4ccccc4)C(=O)C3ON2c2ccccc2)c(OC)c1OC (stereo unspecified)	0	0	0	0
Cc1ccc(NC(=O)c2cc(-n3cnnc3)ccc2Cl)cc1	0	0	0	0
Fc1cccc(Cl)c1/C=N\N=C1c2ccccc2-c2ccccc21	-	-	0	-
O=C(Nc1ccc2c(c1)CCC2)c1ccc(F)cc1	0	0	0	0
COc1cc(-n2c(-c3ccccc3)n[nH]c2=S)c(OC)cc1Cl	0	3.5µM	0	0
C[C@@H]1CCCC(CC(=O)O)(CC(=O)O)C1	-	-	0	-
Cc1nc2c(o1)C(=O)c1ccccc1C2=Nc1ccccc1	-	0	-	7.1µM
Cc1ccc(Nc2nccc(N(C)c3ccc4c(C)n(C)nc4c3)n2)cc1S(N)(=O)=O	-	0	-	-
CCOC(=O)c1nnn(-c2nonc2N)c1-c1ccc(Br)cc1	0	0	-	0
